This is a sample that favours compounds with a hit; in the whole collection about 2.2% have one here.
ID4 SMM: binds human ID4 protein on microarray; P47928; small molecule microarray, Flag-ID4 binding, fluorescence F/B; calls only; 31,000 tested, 1.2% active; AID 624137; call rule not given here;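 note: a binder raises fluorescence above local background on the spot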
Target sequence (P47928 whole entry, looked up): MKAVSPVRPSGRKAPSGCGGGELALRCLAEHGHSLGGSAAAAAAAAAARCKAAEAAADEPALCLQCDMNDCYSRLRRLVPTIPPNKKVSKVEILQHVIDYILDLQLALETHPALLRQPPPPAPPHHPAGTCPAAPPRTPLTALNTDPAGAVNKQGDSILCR
mut p53 react: mutant p53 pathway reactivation; SW480 PUMA-promoter luciferase; activation, % at 9.98 µM; 28,000 tested, 1.5% active; AID 624151; in the data active = activation above about 52%; inconclusive = no clear call, values can overlap the other calls
Of the large screens only hits and unclear results are named; the others gave an inactive call.

Cn1c(SCC(=O)NC23CC4CC(CC(C4)C2)C3)nnc1-c1cccc([N+](=O)[O-])c1	none
O=C(Nc1ccc(F)cc1)C1CC(=O)n2cnnc2N1 (stereo not given)	ID4 SMM active
Cc1cc(=O)[nH]c(SCCOc2cccc(Oc3ccccc3)c2)n1	none
COC(=O)c1cccc(COC(=O)c2ccc(NC(=O)c3ccccc3)cc2)c1	none
Cc1ccc2nc(SCc3nc4ccccc4n3C)[nH]c2c1	mut p53 react 62
N#Cc1c(NC(=S)NC(=O)c2cncc(Br)c2)sc2c1CCCC2	none
COc1cccc(OCCSc2nc(N)cc(N)n2)c1	mut p53 react 63.6
Cc1cccc(C)c1NC(=O)CN(C1CCCCC1)S(=O)(=O)c1ccc(Cl)cc1	none
CC1(C)COC(/C=C(\N)c2ccc(Br)cc2)=N1	none
CCc1cccc(C)c1NC(=O)CSc1nnc(-c2cccnc2)n1C	none
Brc1ccc(-c2cnc3ccccc3n2)s1	mut p53 react 74
CC(C)n1cnc2c(Nc3cccc(Cl)c3)nc(NCCO)nc21	none (no result: ID4 SMM)
COc1ccc(NC(=O)NCCc2ccccc2OC)c(OC)c1	none
COc1ccc(-c2cc3ccccc3oc2=O)cc1NC(=O)COc1ccc(Cl)cc1C	none
CC1(C)CC[C@]2(C(=O)O)CC[C@]3(C)C(=CCC4[C@@]5(C)C[C@@H](O)[C@H](O)[C@](C)(CO)C5CC[C@]43C)[C@@H]2[C@@H]1O (stereo not given in full)	none (no result: mut p53 react)
COc1ccc(CN(C)C[C@H]2Oc3c(NC(=O)Nc4ccc5c(c4)OCO5)cccc3C(=O)N([C@H](C)CO)C[C@@H]2C)cc1	mut p53 react 61
Cc1nc(SCC(=O)c2ccccc2)c2sc3nc4c(cc3c2n1)COC(C)(C)C4	mut p53 react 91
C[C@H](CO)N1C[C@H](C)[C@@H](CN(C)Cc2ccc(Oc3ccccc3)cc2)OCc2cnnn2CCCC1=O	none
COc1ccc(NC(=O)C23CC4CC(C2)CC(C(=O)Nc2ccc(OC)cc2OC)(C4)C3)c(OC)c1	none
C[C@@H]1CN([C@@H](C)CO)C(=O)c2cc(NC(=O)CCCN(C)C)ccc2O[C@@H]1CN(C)C(=O)Nc1cccc2ccccc12	none
NC(=O)CSc1nc2c(c(=O)n1Cc1ccccc1)C1(CCCC1)Cc1ccccc1-2	none
CCc1cccc(C)c1NC(=O)CSc1n[nH]c(-c2ccccc2Cl)n1	none
C[C@H](CO)N1C[C@H](C)[C@H](CN(C)C(=O)Nc2ccc3c(c2)OCO3)Oc2c(NC(=O)Nc3ccc4c(c3)OCO4)cccc2C1=O	none (no result: ID4 SMM)
[O-][NH2+]c1ccc(O)c2ncccc12	none
CCOC(=O)CSc1ncnc2c1sc1nc3c(cc12)COC(C)(C)C3	none
CCCn1c(=O)cc(N)n(-c2ccc(Cl)cc2)c1=O	none
COc1ccc(CN(C)C[C@@H]2Oc3c(NC(=O)Nc4ccc5c(c4)OCO5)cccc3C(=O)N([C@@H](C)CO)C[C@H]2C)cc1	none
C[C@H](CO)N1C[C@H](C)[C@@H](CN(C)C(=O)Nc2cccc3ccccc23)Oc2ccc(NC(=O)CCCN(C)C)cc2C1=O	ID4 SMM active
O=C(Cn1ccc([N+](=O)[O-])n1)Nc1cc(Cl)cc(Cl)c1	none
C[C@H](CO)N1C[C@H](C)[C@@H](CN(C)Cc2ccc(C(=O)O)cc2)Oc2ccc(NC(=O)CCCN(C)C)cc2C1=O	none
Cc1cccnc1NC(=S)NC(=O)c1cncc(Br)c1	mut p53 react 108.2
FC(F)(F)Oc1ccc(Nc2n[nH]c(=S)s2)cc1	mut p53 react 75.2
OCCCn1c(-c2ccc(Cl)cc2)cn2c3ccccc3nc12	ID4 SMM active
Cc1ccc(NC(=O)COc2ccc3c(=O)c(-c4ccccc4Cl)coc3c2)cc1	none
O=C(Nc1ccc(I)cc1C(=O)NCc1cccnc1)c1ccccc1Cl	none
Cc1ccccc1NC(=O)CSc1n[nH]c(-c2ccncc2)n1	none
Cc1occc1C(=O)NCCc1ccc(S(N)(=O)=O)cc1	none
COc1ccccc1CC(=O)Nc1ccc(-c2noc(-c3ccc(Cl)cc3)n2)cc1	none
COc1ccc(C2C(C(=O)Nc3ccccc3)=C(C)Nc3ncnn32)cc1O (stereo not given)	none
Cc1[nH]c2ccccc2c1C(=O)CSc1nc2ccccc2[nH]1	mut p53 react 62.1
CSc1nncc(-c2ccc(Cl)cc2)n1	mut p53 react 63
O=C(CSc1nc(-c2ccc(Cl)cc2)cc(C(F)(F)F)n1)Nc1ccc(F)cc1	none
O=C1CC(Cc2ccccc2)C(=O)N1CCCn1ccnc1 (stereo not given)	ID4 SMM active
Cc1ccc(-c2nnc(N3CCN(C(=O)CSc4nc5ccccc5o4)CC3)c3ccccc23)cc1	none
CS(=O)(=O)N(CC(=O)Nc1cc(Cl)c(Cl)cc1Cl)C1CCCCC1	none
O=C(NCc1nc2ccccc2[nH]1)c1ccccc1	mut p53 react 94
CC(C)(C)c1ccc(S(=O)(=O)NCCC(=O)O)cc1	none
COc1cc(CNC2CCCC2)ccc1OCC(N)=O	none
C[C@@H]1CN([C@H](C)CO)C(=O)c2cc(NC(=O)CCCN(C)C)ccc2O[C@@H]1CN(C)C(=O)Nc1ccccc1	ID4 SMM active
COc1ccccc1C1=NOC(Cn2c(NCc3ccccc3)nc3c2c(=O)n(C)c(=O)n3C)C1 (stereo not given)	ID4 SMM active
CC(=O)N1CCN(C(=S)c2ccc(-c3ccc(C)cc3)o2)CC1	mut p53 react 55
Cc1cc(S(=O)(=O)NCC(=O)O)ccc1F	none
Cc1cc(CNC(=O)c2cc(-c3ccccc3)nc3ccccc23)nn1C	none
C[C@@H]1CN([C@@H](C)CO)C(=O)CCCn2cc(nn2)CO[C@@H]1CN(C)CC1CCCCC1	none (no result: mut p53 react)
O=C(NC(=S)Nc1ccccc1-c1nc2ccccc2s1)c1ccco1	mut p53 react inconclusive
N#CCCN(CCC#N)C(=O)c1cc(-c2ccccc2)nc2ccccc12	ID4 SMM active
